High-throughput results: PubChem, several laboratories
A selection: hits, their analogues and other compounds. The true share with any hit is near 3.8%.
NALP1 inh = inhibitors of NALP1 inflammasome in yeast; S. cerevisiae NALP1/ASC/caspase-1 growth, X-gal OD620, 72 h; inhibition, % at 10 µM; 0.61% of 280,000 active; AID 2071; in the data active = inhibition mostly above about 24%, no sharp cut-off; inactive = mostly below about 32%
HSP90 refold inh = HSP90 refolding inhibition in rabbit reticulocyte lysate; 0.91% of 290,000 active; inhibition, % at 5.6 µM; luciferase refolding luminescence, 3 h;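 active = inhibition above the screen-wide mean plus 3 SD, computed separately per campaign, cut at about 16% in these data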;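 note: 0% = DMSO wells and 100% = 60 µM geldanamycin wells; inhibitors lower the luminescence because luciferase stays unfolded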
HSF-1 act = increases HSF-1 driven luciferase reporter signal | activation, % at 9 µM | NIH3T3-HGL HSF-1 luciferase reporter, MG132, 8 h; 100% = twice DMSO control signal | AID 504408 | 1.7% of 300,000 active;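 active = mean replicate activation of at least 50% with a set share of replicates each reaching 50%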;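 note: 0% = median of the neutral control wells and 100% = twice that signal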
Hsp70 activator = Hsp70 transcriptional activation, primary screen; 0.04% of 200,000 active; HeLa Hsp70 promoter luciferase reporter, luminescence; scaled: vehicle 0, proteasome-inhibitor control 100%; activation, % at 10 µM;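 active = activation above the mean across all tested compounds plus 3 SD, cutoff set per campaign, cut at about 5.5% in these data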;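 note: 100% = MG132 at 30 µM as the positive control and 0% = DMSO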
p-CIP stab down = p/CIP protein destabilization | 0.01% of 290,000 active | F442A p/CIP-EGFP cells, EGFP fluorescence, 16 h | Q05BA5 | decrease of EGFP signal, % at 10 µM;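 active = EGFP signal decrease of at least 30% at 10 µM or well 3 SD below plate mean, unless failing retest; inactive = the rest, including hits failing retest or dose response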
HSF1 inhib = HSF1 inhibition; NIH3T3-HGL HSE-luciferase, MG132-induced, luminescence 8 h; active compounds read low; activity change, negative = inhibition, % at 7.5 µM (by protocol); 0.77% of 300,000 active; AID 2098;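 active = more than half of replicate wells show activity change below -50%, luminescence cut by over half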;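 note: luciferase reports HSF-1 transcriptional activity via heat shock element; 0% = median of DMSO wells and -100% = zero luminescence signal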
* marks the source's active call; other numbers are inactive results; nt = no result shown.

SMILES | NALP1 inh | HSP90 refold inh | HSF-1 act | Hsp70 activator | p-CIP stab down | HSF1 inhib
CCCCc1ccc(NC(=O)c2cnccn2)cc1 | 5.9 | 16.8* | 19.5 | -0.1 | -2.4 | 4.3
Cc1c(Cl)cccc1NC(=O)Nc1ccccc1C(N)=O | -1.8 | -3.2 | 9.6 | 0.1 | -4.3 | -10.3
CCOC(=O)N1CCC(NC(=O)c2cccn3c(=O)c4cc(Br)ccc4nc23)CC1 | -1.3 | 1.3 | 10.8 | -0.1 | 40.1* | 1.0
CCOC(=O)Cc1cc(=O)c2cc(C)ccc2[nH]1 | 11.6 | 1.0 | -73.4 | nt | -2.3 | -67.8*
CCCCn1c(SC(C)C(=O)NCC2CCCO2)nc2cc(C(=O)OC)ccc2c1=O (configuration not stated) | nt | nt | 7.9 | nt | nt | -0.6
Cc1ccc(C(C)C)c(OCCNCCc2ccccc2)c1 | -5.6 | 3.8 | -9.2 | nt | -29.0 | -4.9
S=c1[nH]nc(-c2ccco2)n1/N=C/C(Cl)=C/c1ccccc1 | -7.9 | 3.4 | 181.9* | nt | -1.2 | 142.4
CC/C(=N\NS(=O)(=O)c1ccc(C)cc1)c1ccco1 | 10.7 | -3.6 | -72.2 | nt | -12.6 | -64.3*
O=C(N/N=C/C(Cl)=C/c1ccccc1)c1ccco1 | 15.3 | -0.5 | 53.6* | 2.2 | -20.7 | 3.8
O=C(CN1C(=O)NC2(CCc3ccccc32)C1=O)c1ccc(F)cc1 (configuration not stated) | nt | nt | -24.0 | nt | nt | 1.4
CCS(=O)(=O)N1CCc2nc(-c3ccccc3)sc2C1 | 26.5 | 11.1 | 62.5* | nt | -6.1 | 30.5
C(=C\c1ccco1)/c1nc2ccccc2[nH]1 | 11.2 | 2.1 | -9.2 | -0.2 | -17.5 | 5.7
COc1ccc(C2=NN(S(C)(=O)=O)C(c3ccc4nccnc4c3)C2)cc1 (configuration not stated) | -15.1 | 1.9 | 92.5* | -0.1 | 1.1 | 39.5
COC(=O)c1sccc1NC(=O)Nc1ccc(F)cc1 | 8.5 | 2.7 | 70.0* | nt | -2.7 | 27.9
CCOC(=O)CSc1nc2c(sc(=S)n2-c2ccccc2OC)c(=O)n1Cc1ccco1 | -6.0 | -1.0 | 57.1* | 0.0 | 0.6 | 17.6
Fc1ccccc1CSc1ccc(-c2ccco2)nn1 | 22.6 | -2.4 | nt | 0.2 | 5.2 | nt
O=C(/C=C/C(=O)N1CCc2ccccc2C1)N1CCc2ccccc2C1 | 6.1 | -2.1 | -0.3 | nt | -8.6 | -0.1
CCOC(=S)SCC(=O)Nc1nccs1 | -30.8 | -5.0 | 114.8* | 0.2 | 5.4 | 84.4
CN1C(=O)CSc2ccc(NC(=O)NCc3ccccc3)cc21 | -0.6 | 0.4 | 1.0 | -0.2 | 5.7 | 8.3
O=C(C#Cc1ccccc1)c1cccc([N+](=O)[O-])c1 | -4.4 | 4.7 | 100.9* | -0.1 | 11.3 | 61.3
COc1ccc(CNC(=O)c2ccc(N3CCC4(CC3)CC(c3ccc(Cl)cc3)=NO4)c(N)c2)cc1 | nt | nt | 4.0 | nt | nt | -0.5
Cc1ccc(SCC(=O)N2CCc3ccccc32)cc1 | 7.4 | -5.7 | 80.3* | 0.5 | -3.0 | 75.6
O=c1nc(/C=C/c2cccn2-c2ccc([N+](=O)[O-])cc2)cc(C(F)(F)F)[nH]1 | -2.1 | -0.7 | -3.7 | 0.2 | 1.3 | -8.0
CN(C(=O)c1ccco1)c1nc(-c2ccc(F)cc2)cs1 | 24.0 | -1.3 | 83.2* | nt | -12.1 | 35.9
O=S(=O)(c1ccc(-n2cnnn2)cc1)N1CCNCC1 | 6.6 | -3.0 | 82.6* | nt | -2.7 | 42.6
SMILES | NALP1 inh | HSP90 refold inh | HSF-1 act | Hsp70 activator | p-CIP stab down | HSF1 inhib
CS(=O)(=O)N(CC(=O)N1CCOCC1)c1cc(Cl)ccc1Cl | 17.2 | 3.2 | -7.9 | nt | -4.4 | -5.2
Cc1cc(NC(=O)CSc2nc(CCC3CCCC3)nc3ccccc23)no1 | 37.1 | 3.8 | 58.6* | -0.4 | -2.9 | 21.0
CC1(C(=O)Nc2ccc3ccccc3c2)CC1(Br)Br (configuration not stated) | 0.5 | -5.6 | -8.6 | -0.1 | 11.4 | 6.6
Cc1ccc(C(=O)Nc2cccnc2Cl)cc1Cl | 6.5 | -6.9 | 58.7* | nt | -6.4 | 20.3
CN1CCN(CC(O)Cn2c3ccccc3c3ccccc32)CC1 (configuration not stated) | 32.1 | 2.3 | 1.5 | nt | -3.4 | -4.0
CSc1ccc(C(=O)NC2CCSc3ccccc32)cc1 (configuration not stated) | 7.0 | -1.7 | -5.7 | nt | 12.4 | 12.3
